The nature of assay [1]: NCI Yeast Anticancer Drug Screen. Data for the rad50 strain (AID 155).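 Further: 0% = growth of vehicle-only cultures of the same strain.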 The note with it: S. cerevisiae rad50 strain growth inhibition; at 50.0 µM; stronger effect = higher value. In outline:
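Yeast carrying a defined DNA repair defect were exposed to test compounds, and growth was compared with vehicle-treated controls to give percent inhibition.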

The nature of assay [2]: NCI Yeast Anticancer Drug Screen. Data for the mec2-1 strain (AID 157). Conditions: S. cerevisiae mec2-1 strain, at 50.0 µM, stronger effect = higher value. The method, boiled down:
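Test agents were screened against the mec2-1 yeast strain, with defined DNA repair or cell cycle alteration. Growth was scored as inhibition against vehicle-only controls.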

The nature of assay [3]: NCI Yeast Anticancer Drug Screen. Data for the sgs1 mgt1 strain (AID 161).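 Further: 0% = growth of cultures given vehicle only.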 Conditions: S. cerevisiae sgs1 mgt1 strain, at 50.0 µM, stronger effect = higher value. The method, boiled down: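 Mutant yeast exposed to compound; growth scored against vehicle-only wells.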
The nature of assay [4]: NCI Yeast Anticancer Drug Screen. Data for the cln2 rad14 strain (AID 165).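 Further: 0% = growth equal to vehicle treated cultures.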 The note with it: S. cerevisiae cln2 rad14 strain, at 50.0 µM, stronger effect = higher value. In outline:
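Growth of compound-exposed yeast (cln2 rad14 genotype) measured and expressed as inhibition relative to vehicle.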

Assay [5] in a line: NCI Yeast Anticancer Drug Screen. Data for the bub3 strain (AID 167). The note with it: S. cerevisiae bub3 mutant strain, at 50.0 µM, stronger effect = higher value. The method, boiled down: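 Compounds were applied to a genetically altered yeast strain carrying a cell-cycle control defect. Growth inhibition was scored against vehicle-treated controls.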
Assay [6] in a line: NCI Yeast Anticancer Drug Screen. Data for the mlh1 rad18 strain (AID 175). The note with it: S. cerevisiae mlh1 rad18 strain growth inhibition; at 50.0 µM; stronger effect = higher value. In outline: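 In this whole-cell yeast screen, a strain with altered DNA damage repair is challenged with compound, and its growth is measured against matched vehicle-treated controls.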

Where “and” joins values, the source holds several entries; their conditions need not be identical. Equal entries are not always repeated. The panel holds about 79,000 compounds, 15% with a hit somewhere; the sample as a whole holds those more often. Where a structure was tested more than once in an assay, its records may differ in their call. Calls of active or inactive are those of the source. No stated cut-off is given here; in the data, active means growth inhibition above about 70%; inactive means the rest.

This passage reports growth inhibition results from PubChem BioAssay (NCI).

Turning to `O=C1NC(=S)S/C1=C/c1ccnc2ccccc12`, the growth inhibition in assay [1] was 18.2% (inactive) and 6.7% (inactive); in assay [2] it was 14.8% (inactive) and 9.3% (inactive); in assay [3], 19.4% (inactive) and -3.1% (inactive); in assay [4] it was 20.9% (inactive) and -32.1% (inactive); in assay [5] it was 5.45% (inactive) and -8.75% (inactive); in assay [6] it was 1.25% (inactive) and -11.6% (inactive).

On to `CC12CCC(C1)C(C)(C)C2OC(=O)c1ccccc1C(=O)O` (configuration not stated), for which the growth inhibition is 11.5% (inactive) and 22.9% (inactive) in assay [1]; 29.1% (inactive) and -13.2% (inactive) in assay [2]; 20.4% (inactive) and -25.9% (inactive) in assay [3]; 4.6% (inactive) and -8.6% (inactive) in assay [4]; 13.8% (inactive) and 1.3% (inactive) in assay [5]; 8.9% (inactive) and 5.2% (inactive) in assay [6].

Regarding `O=c1[nH]c(=O)n(C2OC(CO)C(O)C2O)c2ncncc12` (configuration not stated), the growth inhibition in assay [1] was 3.15% (inactive) and 12.4% (inactive); in assay [2], 5.7% (inactive) and 4.75% (inactive); in assay [3], 31.2% (inactive) and -0.75% (inactive); in assay [4], 4.9% (inactive) and 8.8% (inactive); in assay [5], 16.4% (inactive) and -30.4% (inactive); in assay [6] it was -39.8% (inactive) and -25.5% (inactive).

In the case of `CC(=O)N1CCN(C(C)=O)C2C1N(C(C)=O)CCN2C(C)=O` (configuration not stated), the growth inhibition in assay [1] was -11.7% (inactive) and 11.8% (inactive); in assay [2], -18.9% (inactive) and -10.6% (inactive); in assay [3], -24.6% (inactive) and 11.8% (inactive); in assay [4], -20.1% (inactive) and 27% (inactive); in assay [5], -19.6% (inactive) and 19.8% (inactive); in assay [6], -17.1% (inactive) and 35.9% (inactive).

`CC(=O)OC1COC(N2CCc3ccccc32)C(OC(C)=O)C1OC(C)=O` (configuration not stated): the growth inhibition was -16.2% (inactive) and -19% (inactive) in assay [1]; -2.95% (inactive) and -28% (inactive) in assay [2]; -33% (inactive) and -34.4% (inactive) in assay [3]; -6.75% (inactive) and -2.5% (inactive) in assay [4]; -27.7% (inactive) and -17.9% (inactive) in assay [5]; -25.2% (inactive) and -33.2% (inactive) in assay [6].

With `CC(=O)OCC1OC(n2cnc3c(N)ncnc32)C(OC(C)=O)C1OC(C)=O` (configuration not stated), the growth inhibition in assay [1] is 3.05% (inactive) and 8.1% (inactive); in assay [2], -8.9% (inactive) and -3.3% (inactive); in assay [3], 18.8% (inactive) and 0.2% (inactive); in assay [4] it was 14.2% (inactive) and 11.4% (inactive); in assay [5] it was 5.3% (inactive) and -0.8% (inactive); in assay [6], 18.1% (inactive) and -0.25% (inactive).

With `O=C(O)CC(c1ccccc1)c1ccccc1`, the growth inhibition in assay [1] is -47.2% (inactive) and 9.6% (inactive); in assay [2], -39% (inactive) and -5.4% (inactive); in assay [3], -2.95% (inactive) and 2.15% (inactive); in assay [4], 3.35% (inactive) and -3.55% (inactive); in assay [5], -30.6% (inactive) and -21.7% (inactive); in assay [6], -28.1% (inactive) and -0.95% (inactive).

For the molecule `C1=NCCCN1`, the growth inhibition was 19.4% (inactive) and 21.4% (inactive) in assay [1]; -7.95% (inactive) and -23.4% (inactive) in assay [2]; 13.3% (inactive) and 20.6% (inactive) in assay [3]; 9.4% (inactive) and 6.35% (inactive) in assay [4]; 18.2% (inactive) and 3% (inactive) in assay [5]; 22.2% (inactive) and 18.6% (inactive) in assay [6].

Take `COc1cc(C)c2c(ccc3ccccc32)n1`: the growth inhibition is 24.6% (inactive) and 23.9% (inactive) in assay [1]; 19.5% (inactive) and 24.4% (inactive) in assay [2]; 16.5% (inactive) and 11.2% (inactive) in assay [3]; -9.35% (inactive) and 21.9% (inactive) in assay [4]; 10.2% (inactive) and 16.4% (inactive) in assay [5]; 61.2% (inactive) and 18.9% (inactive) in assay [6].

`O=[N+]([O-])c1ccc(N=Cc2ccc(Cl)cc2)cc1`: the growth inhibition in assay [1] was -0.2% (inactive) and 4.6% (inactive); in assay [2], -6.05% (inactive) and 4.9% (inactive); in assay [3], -23.2% (inactive) and -2.25% (inactive); in assay [4], -0.2% (inactive) and -40.4% (inactive); in assay [5] it was 5.85% (inactive) and 7.9% (inactive); in assay [6], -4.15% (inactive) and -3.05% (inactive).

`CCCC(=O)Oc1ccccc1C(C)C`: the growth inhibition in assay [1] was 12.5% (inactive) and 2.75% (inactive); in assay [2], 11.9% (inactive) and -21.8% (inactive); in assay [3], 11% (inactive) and -5.25% (inactive); in assay [4], 14.1% (inactive) and -8.9% (inactive); in assay [5], 6.8% (inactive) and -0.15% (inactive); in assay [6], 1.65% (inactive) and -19.6% (inactive).

Consider `CC1(C)CC(=O)CC(=O)C1`, for which the growth inhibition in assay [1] is 25.2% (inactive) and 10.2% (inactive); in assay [2], 12.8% (inactive) and 3.15% (inactive); in assay [3], -9.3% (inactive) and 4.6% (inactive); in assay [4], 18.8% (inactive) and 0.85% (inactive); in assay [5], 2.55% (inactive) and 6.75% (inactive); in assay [6], 18.6% (inactive) and 6.8% (inactive).

As to `NC(=S)N/N=C/c1ccc([N+](=O)[O-])cc1`, the growth inhibition in assay [1] is 40.4% (inactive) and 11.5% (inactive); in assay [2] it was 29.7% (inactive) and 13.2% (inactive); in assay [3] it was 29.2% (inactive) and 4.5% (inactive); in assay [4], 24.1% (inactive) and 20.6% (inactive); in assay [5] it was 5.7% (inactive) and 3.7% (inactive); in assay [6], 30.9% (inactive) and 5.95% (inactive).

Regarding `CC(Cc1ccccc1)NC1=NCCO1` (configuration not stated), the growth inhibition in assay [1] was -10.2% (inactive) and -16.2% (inactive); in assay [2], -4.95% (inactive) and -18.4% (inactive); in assay [3], 0.55% (inactive) and 1.5% (inactive); in assay [4] it was 17.1% (inactive) and -13.2% (inactive); in assay [5] it was -25.9% (inactive) and -27.4% (inactive); in assay [6], 0.1% (inactive) and 72.5% (active).

On to `C[n+]1cccc2ccccc21`, for which the growth inhibition was -17.1% (inactive) and -14% (inactive) in assay [1]; -11.8% (inactive) and -2.1% (inactive) in assay [2]; -40.5% (inactive) and -8.3% (inactive) in assay [3]; -10.7% (inactive) and -59% (inactive) in assay [4]; 11.5% (inactive) and 6.7% (inactive) in assay [5]; -11.6% (inactive) and -4.15% (inactive) in assay [6].

Take `O=[N+]([O-])c1cc(S(=O)(=O)O)ccc1Cl`: the growth inhibition is -9.65% (inactive) and 14.6% (inactive) in assay [1]; 3.25% (inactive) and -1.15% (inactive) in assay [2]; -9.3% (inactive) and -7.65% (inactive) in assay [3]; 9.2% (inactive) and 12.7% (inactive) in assay [4]; 0.1% (inactive) and 6.25% (inactive) in assay [5]; 15.2% (inactive) and 14.8% (inactive) in assay [6].

`ClCC(CCl)(CCl)CCl`: the growth inhibition is 24.6% (inactive) and 1.15% (inactive) in assay [1]; 6.95% (inactive) and -12.9% (inactive) in assay [2]; 13.4% (inactive) and 7.95% (inactive) in assay [3]; 6% (inactive) and 20.1% (inactive) in assay [4]; 12.3% (inactive) and -0.2% (inactive) in assay [5]; 5.85% (inactive) and 1.45% (inactive) in assay [6].

In the case of `Cc1ccc(S(=O)(=O)NN)cc1`, the growth inhibition in assay [1] is -8.7% (inactive) and 9.3% (inactive); in assay [2], 2.3% (inactive) and -9.9% (inactive); in assay [3] it was -3.6% (inactive) and 5.7% (inactive); in assay [4] it was 2.5% (inactive) and 6.7% (inactive); in assay [5] it was -30.2% (inactive) and 16.4% (inactive); in assay [6], -20% (inactive) and 5.9% (inactive).

`CCOC(=O)CNC(=O)C(Cc1ccccc1)NC(=O)c1ccccc1N` (configuration not stated): the growth inhibition in assay [1] is 14% (inactive) and 12.7% (inactive); in assay [2], -1.7% (inactive) and -2.6% (inactive); in assay [3], -0.1% (inactive) and 9.95% (inactive); in assay [4] it was -5.4% (inactive) and -6.3% (inactive); in assay [5] it was 8.7% (inactive) and 4.45% (inactive); in assay [6], 7.25% (inactive) and 4.15% (inactive).

In the case of `C1CCC(N2CN(C3CCCCC3)C2)CC1`, the growth inhibition in assay [1] is 7.7% (inactive) and 0.05% (inactive); in assay [2], -11.9% (inactive) and 0.5% (inactive); in assay [3], -17.1% (inactive) and -8.8% (inactive); in assay [4] it was -14.5% (inactive) and 10.3% (inactive); in assay [5], -8.85% (inactive) and -19.4% (inactive); in assay [6] it was -31.8% (inactive) and 18% (inactive).

Turning to `S=C(S)NCCNC(=S)S.[Cu+2]`, the growth inhibition in assay [1] is 1.15% (inactive) and 27.4% (inactive); in assay [2], -8.7% (inactive) and -11.9% (inactive); in assay [3] it was -0.6% (inactive) and 6.45% (inactive); in assay [4], -41.2% (inactive) and -56.4% (inactive); in assay [5], -18.2% (inactive) and -14.6% (inactive); in assay [6], 5.3% (inactive) and -15.5% (inactive).

Regarding `O=[N+]([O-])c1ccc(NCS(=O)(=O)O)cc1`, the growth inhibition is 6.95% (inactive) and -2% (inactive) in assay [1]; -14.3% (inactive) and -7.9% (inactive) in assay [2]; -9.35% (inactive) and 5.9% (inactive) in assay [3]; -12.2% (inactive) and -15.8% (inactive) in assay [4]; 8.55% (inactive) and -3.05% (inactive) in assay [5]; 5.7% (inactive) and 17.8% (inactive) in assay [6].
